# Measured values reported in PubChem BioAssay (NCI).
# Compounds without any hit were thinned out: in the full panel of roughly 83,000, 20% have a hit.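 Compound tested at a single concentration for 48 hours in 96-well plates; a percent growth value below 10 was scored as active.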 Unmarked numbers belong to inactive results. Activity calls are given as the source filed them.
# Legend:
# Assay in all cases: NCI-60 one-dose screen, 48 h (100 = growth as untreated, 0 = no growth, -100 = all killed)
# Details in all cases: 10 µM unless noted
# [1] = tested on: NCI-H23 lung
# [2] = tested on: NCI-H322M lung
# [3] = tested on: HOP-62 NSCLC
# [4] = tested on: NCI-H460 lung
# [5] = tested on: HOP-92 NSCLC
# [6] = tested on: NCI-H522 lung
# [7] = tested on: A549/ATCC NSCLC
# [8] = tested on: 786-0 renal
# [9] = tested on: COLO 205 colon
# [10] = tested on: DU-145 prostate
# [11] = tested on: K-562 leukemia
# [12] = tested on: MALME-3M melanoma
# [13] = tested on: MDA-MB-231 breast
# [14] = tested on: RXF 393 renal
# [15] = tested on: SF-268 CNS
# [16] = tested on: SF-295 CNS
# [17] = tested on: SF-539 CNS
# [18] = tested on: UACC-257 melanoma
# [19] = tested on: M14 melanoma
# [20] = tested on: HCT-15 colon
SMILES,growth [1],growth [2],growth [3],growth [4],growth [5],growth [6],growth [7],growth [8],growth [9],growth [10],growth [11],growth [12],growth [13],growth [14],growth [15],growth [16],growth [17],growth [18],growth [19],growth [20]
CC(=O)Nc1nc2c(s1)CCc1c-2cn(S(=O)(=O)c2ccccc2)c1-c1ccccc1,82.1%,79.4%,101%,75.3%,87.4%,54.5%,53.4%,88.3%,75.3%,78.4%,37.9%,-23.6% (active),73.6%,85%,71.4%,43.5%,93.5%,93%,36.9%,51.9%
O=C1c2cc(I)ccc2Oc2cc([N+](=O)[O-])ccc2N1c1ccc(Cl)cc1F,87.7%,93.4%,89.9%,90.4%,88.3%,65.7%,78.2%,98%,106%,97.9%,49.4%,84.9%,78.4%,99%,79.1%,92%,92.8%,94.1%,97.7%,57.4%
Cc1ccc2cc3c(N)c4c(C)ccc(C)c4nc3nc2c1,89.4%,72.4%,76.3%,53%,29.4%,-23.9% (active),45.1%,54.2%,-53.3% (active),80.5%,-18.6% (active),-77% (active),7.18% (active),45.1%,17.4%,-45.8% (active),-68% (active),-78.8% (active),-79.1% (active),10.8%
CN1C(=O)N(C)C2Nn3c(s/c(=C4\C(=O)N(CCc5ccccc5)c5ccccc54)c3=O)=NC21 (stereo not given),72%,72.6%,75.9%,95.4%,93.2%,36.7%,55.6%,61.8%,60.1%,63%,34.9%,85.1%,80.5%,64.1%,60.9%,72%,48.4%,62.3%,57.3%,44.6%
Nc1no[n+]([O-])c1-c1nnc2c(n1)-c1ccccc1C2=O,-40.8% (active),74.1%,104%,65.8%,55.1%,96%,98.1%,97.2%,42.1%,1.97% (active),-14.9% (active),64%,67.8%,91.2%,76.5%,86.7%,81.8%,-11.9% (active),18.9%,-71.4% (active)
COc1cc(/C=C/C(=O)c2c(C)nc3ccccc3c2/C=C/c2ccccc2)cc(OC)c1OC,10.9%,21%,22.2%,-33.3% (active),14.6%,-21% (active),8.71% (active),18.2%,4.78% (active),-0.597% (active),6.02% (active),36.3%,-0.432% (active),-17.2% (active),25.9%,29.8%,1.35% (active),42.1%,-6.24% (active),-6.23% (active)
COc1cc(/C=C2\CCC/C(=C\c3cc(CN4CCOCC4)c(O)c(OC)c3)C2=O)cc(CN2CCOCC2)c1O,21.4%,46.4%,46.6%,11.6%,36.8%,34.4%,35.8%,57.8%,45.2%,14.9%,15.3%,46.3%,26.2%,6.08% (active),42.3%,59.6%,32%,64.7%,36.7%,21.9%
CCOc1cccc(/C=N/NC(=O)C(=O)Nc2cccc(C(F)(F)F)c2)c1O,43.4%,30.7%,39.1%,15.2%,43.8%,-0.686% (active),21.3%,23%,11.5%,39.8%,21.7%,56.7%,31.7%,37.6%,35.4%,10%,11.7%,5.14% (active),13.2%,22.3%
O=C(NC1CCCCC1)C(c1cccs1)N(CCc1ccccc1)C(=O)c1ccco1 (stereo not given),86.1%,96.5%,90.6%,103%,75.5%,65.2%,92.2%,91.1%,96.1%,103%,82.8%,-11.2% (active),98.5%,97.3%,92.6%,84.7%,90.9%,98.6%,93.7%,93.4%
COc1cccc(C(=O)NC(c2ccc(C)cc2)c2cc(Cl)c3cccnc3c2O)c1 (stereo not given),28.7%,9.1% (active),9.9% (active),0.0612% (active),31.8%,9.38% (active),6.84% (active),6.38% (active),14.4%,15.3%,7.41% (active),-1.84% (active),31.2%,9.4% (active),6.71% (active),-0.279% (active),1.97% (active),-7.2% (active),-13.9% (active),28.1%
N#C/C(=C1\SC(=O)CN1c1ccccc1)c1nc2ccccc2s1,75.8%,102%,94.4%,97.1%,102%,80.5%,97%,102%,103%,99.7%,82.8%,99.3%,85.5%,105%,103%,84.2%,97.6%,97%,91.2%,95.8%
CN(C)CCNc1cc(-c2ccccc2)nc2ccccc12,-32.9% (active),8.29% (active),-65.4% (active),0.75% (active),-68.6% (active),-90.6% (active),-53.8% (active),-79.2% (active),-73.7% (active),-62.1% (active),0.508% (active),-77.3% (active),-33.7% (active),-91.1% (active),-53.3% (active),-71.5% (active),-74.4% (active),-74.5% (active),-20.4% (active),6.92% (active)
Cc1ccc(F)cc1NC(=O)c1cc(Cl)ccc1Nc1ccccc1,60.1%,62.4%,83.9%,40.2%,75.9%,47.7%,42.3%,68.1%,16%,69.6%,22.3%,83%,69.7%,68.3%,55%,13.7%,62.5%,65.7%,45.1%,38.4%
CC(C)CCNCC(O)Cn1c2ccccc2c2ccccc21 (stereo not given),25.4%,30.7%,18.1%,1.52% (active),-13.7% (active),20.3%,11.9%,25.2%,2.79% (active),9.71% (active),1.84% (active),-12.3% (active),41.6%,8.43% (active),30.7%,-40% (active),16.1%,1.45% (active),11.8%,14.9%
CC1=C(C(=O)OCC2CCN(C(=O)OC(C)(C)C)CC2)[C@H](c2cccc(C#N)c2)C2=C(CC(C)(C)CC2=O)N1,65.7%,68.4%,70.3%,12.8%,86.3%,8.74% (active),46.1%,62.8%,50.9%,52.5%,24.3%,66.1%,59.7%,83.2%,52.5%,40.5%,48%,70%,50.4%,23.7%
